Results from PubChem BioAssay (NCATS).
Inconclusive results are not listed. A call without a number means that no potency is given here. Active and inactive are the calls of the source. The call rests on the fitted dose curve; in most records, active means well fitted inhibition curve with a large enough effect; inconclusive means small, poorly fitted or top-dose-only effect; inactive means no such curve, though single readings can be large or run the other way.

test: Primary qHTS for inhibitors of nuclear receptor binding SET domain protein 2 (NSD2) in an RCH-ACV wild type WT cells (2C) (AID 1645877); conditions: RCH-ACV (leukaemia line) NSD2 WT (2C) viability, CellTiter-Glo, 72 h; series mostly up to 44.9 µM; further: nearly all actives have a fitted effect of over 70% in size
Excerpt: Assay Provider: Jonathan D. Licht, MD
University of Florida College of Medicine, Gainesville, FL
Mutations in epigenetic regulators are common in relapsed pediatric acute lymphoblastic leukemia (ALL). Here, we uncovered the mechanism underlying the relapse of ALL driven by an activating mutation of the NSD2 histone methyltransferase (p.E1099K). […] Correction of this mutation restored glucocorticoid sensitivity. The transcriptional response to glucocorticoids was blocked in NSD2 mutant cells due to depressed glucocorticoid receptor (GR) levels and the failure of glucocorticoids to autoactivate GR expression. […] Pre-treatment of NSD2 p.E1099K cell lines and PDX samples with PRC2 inhibitors reversed glucocorticoid resistance in vitro and in vivo.
High-throughput drug screening of isogenic RCH-ACV cell lines was performed at the National Center for Advancing Translational Science (NCATS), National Institutes of Health as previously described (1). Briefly, isogenic RCH-ACV NSD2 p.E1099K mutant (9B) and WT cells (2C) were plated at 500 cells/well in a 1536-well plate with a 72-hour incubation with compounds prior to addition of CellTiter-Glo to assess cell viability. NCATS libraries screened include: NPC, MIPE 5.0, Kinase and NPACT. To determine compound activity in the qHTS assay, the concentration-response data for each sample was plotted and modeled by a four-parameter logistic fit yielding IC50 and efficacy (maximal response) values. The area under the curve (AUC) of the dose-response curve ensures both efficacy (magnitude of cell killing) and potency (concentration that elicits cell killing) are accounted for in the analysis of activity.
1. Tobie D Lee, Olivia W Lee, Kyle R Brimacombe, Lu Chen, Rajarshi Guha, Sabrina Lusvarghi, Bethilehem G Tebase, Carleen Klumpp-Thomas, Robert W Robey, Suresh V Ambudkar, Min Shen, Michael M Gottesman, Matthew D Hall. A High-Throughput Screen of a Library of Therapeutics Identifies Cytotoxic Substrates of P-glycoprotein. Mol Pharmacol. 2019, Nov;96(5):629-640.

For `Cc1cc2c(OCC(CNC(C)(C)C)OC(=O)c3ccccc3)cccc2[nH]1` (stereo not given), which Potency is on record?
Its Potency is “inactive”.

Which Potency does the source give for `Cc1ccc(-c2ncc(Cl)cc2-c2ccc(S(C)(=O)=O)cc2)cn1` here?
Its Potency is “inactive”.

With `NS(=O)(=O)Cc1noc2ccccc12` as the compound, how does the Potency read?
The Potency was “inactive”.

For `CCN1CCN(C(=O)N[C@@H](C(=O)N[C@@H]2C(=O)N3C(C(=O)O)=C(CSc4nnnn4C)CS[C@H]23)c2ccc(O)cc2)C(=O)C1=O`, which Potency is on record?
Its Potency is “inactive”.

With `COc1ccc2c(c1)c1c3n2CCN(C)C3=NCC1` as the compound, how does the Potency read?
Its Potency is “inactive”.

For `COc1ccc(/C=N/NC(=O)c2ccncc2)cc1OC`, which Potency is on record?
Its Potency is “inactive”.

For `CC(=O)NCCCCCC(=O)O`, which Potency is on record?
Its Potency is “inactive”.

For `CC[C@H](c1ccc(O)cc1)[C@@H](CC)c1ccc(O)cc1`, which Potency is on record?
Its Potency is 8.41 µM (active).

With `CCCCNC(=O)NS(=O)(=O)c1ccc(N)cc1` as the compound, how does the Potency read?
Its Potency is “inactive”.

For `OC(C#CCN1CCCC1)(c1ccccc1)c1ccccc1`, which Potency is on record?
Its Potency is “inactive”.

For `CN(Cc1ccc(C(C)(C)C)cc1)Cc1cccc2ccccc12`, which Potency is on record?
The Potency was “inactive”.

For `CCCCN1C[C@H](O)[C@@H](O)[C@H](O)[C@H]1CO`, which Potency is on record?
The Potency was “inactive”.

For `O=C(N/N=C/c1ccc([N+](=O)[O-])o1)c1ccc(O)cc1`, which Potency is on record?
The Potency was 8.41 µM (active).

Which Potency does the source give for `CC(C)[C@@H]1CC[C@@H](C)CC1=O` here?
Its Potency is “inactive”.

Which Potency does the source give for `Cc1c[nH]c2ccccc12` here?
Its Potency is “inactive”.

Which Potency does the source give for `CCCCCCCCCCCCCC(=O)OC(C)C` here?
The Potency was “inactive”.

For `Cc1cccc(C)c1NC(=O)c1ccccc1C(=O)O`, which Potency is on record?
The Potency was “inactive”.

With `NC(=S)N/N=C/c1cccnc1` as the compound, how does the Potency read?
The Potency was “inactive”.

Which Potency does the source give for `Clc1cccc(C(c2ccc3nc[nH]c3c2)n2ccnc2)c1` (stereo not given) here?
The Potency was “inactive”.

For `OCCOCCN1CCN(C2=Nc3ccccc3Sc3ccccc32)CC1`, which Potency is on record?
The Potency was “inactive”.

Which Potency does the source give for `O=C1C(=O)c2ccccc2C(O)=C1C1CCC(c2ccc(Cl)cc2)CC1` (stereo not given) here?
Its Potency is “inactive”.

For `COc1ccc(CCN(C)CCCN2CCc3cc(OC)c(OC)cc3CC2=O)cc1OC`, which Potency is on record?
The Potency was “inactive”.

For `CCN(CC)CCNC(=O)c1cc(Br)c(N)cc1OC`, which Potency is on record?
The Potency was “inactive”.

Which Potency does the source give for `COP(=O)(OC)OC(c1ccc(Cl)cc1)P(=O)(OC)OC` (stereo not given) here?
The Potency was “inactive”.

Which Potency does the source give for `Nc1nc(-c2ccccc2)c(Br)c(=O)[nH]1` here?
Its Potency is “inactive”.

With `Cc1ccccc1OCC(O)CO` (stereo not given) as the compound, how does the Potency read?
Its Potency is “inactive”.

Which Potency does the source give for `Nc1nc(N)c(-c2ccccc2)s1` here?
The Potency was “inactive”.

For `O=C(Nc1ccc([N+](=O)[O-])cc1)Nc1ccc([N+](=O)[O-])cc1`, which Potency is on record?
Its Potency is “inactive”.

For `FC1(F)C(F)(F)C(F)(F)C2(F)C(F)(F)C(F)(F)C(F)(F)C(F)(F)C2(F)C1(F)F` (stereo not given), which Potency is on record?
Its Potency is “inactive”.

With `C[C@@H](O)[C@H]1C(=O)N2C(C(=O)O)=C([C@H]3CCCO3)S[C@H]12` as the compound, how does the Potency read?
Its Potency is “inactive”.

Which Potency does the source give for `CCCCC(CC)COC(=O)c1ccc(N(C)C)cc1` (stereo not given) here?
The Potency was “inactive”.

Which Potency does the source give for `CCCCCCCCCCC[C@@H](C[C@@H]1OC(=O)[C@H]1CCCCCC)OC(=O)[C@H](CC(C)C)NC=O` here?
The Potency was “inactive”.

Which Potency does the source give for `CCOc1ccc(NC(C)=O)cc1` here?
Its Potency is “inactive”.

For `CCCCCCCCCCCCCCCC(=O)O`, which Potency is on record?
Its Potency is “inactive”.

For `CC(CNC1CCCCC1)OC(=O)c1ccccc1` (stereo not given), which Potency is on record?
The Potency was “inactive”.

With `C=CCN1CCc2nc(N)sc2CC1` as the compound, how does the Potency read?
The Potency was “inactive”.

With `CCN[C@@H]1C[C@H](N)[C@@H](OC2OC(CN)=CCC2N)[C@H](O)[C@H]1O[C@H]1OC[C@](C)(O)[C@H](NC)[C@H]1O` (stereo not given in full) as the compound, how does the activity change, negative = cell killing read?
The activity change, negative = cell killing was 2.3% [at 0.588 µM] (inactive).

For `Cc1ccc2c(Br)cc(Br)c(O)c2n1`, which Potency is on record?
The Potency was 2.37 µM (active).

With `Nc1ccc(C(=O)NCC(=O)O)cc1` as the compound, how does the Potency read?
Its Potency is “inactive”.

Which Potency does the source give for `CCC(C(=O)OCCOCCN(CC)CC)c1ccccc1` (stereo not given) here?
Its Potency is “inactive”.
